The values that follow come from PubChem BioAssay (NCI).

SMILES strings stand for the structures. Values joined by “and” are separate entries in the source; they are usually repeats but may differ in a detail not shown here. Equal entries are not always repeated. About 83,000 compounds went through this panel and 20% of them were active in at least one assay; those are over-represented in the sample as a whole.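 Activity criterion: percent growth below 10, measured after cells in 96-well plates were exposed to a single compound concentration for 48 hours.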 Active and inactive are the calls of the source.

What all share (assay): NCI-60 one-dose screen, 48 h (100 = growth as untreated, 0 = no growth, -100 = all killed)
The subject of test [1] is NCI-H23 lung. The note with it: 10 µM unless noted.
For test [2], the system named is NCI-H226 lung. The following applies: 10 µM unless noted.
The test system of test [3] is NCI-H322M lung. The following applies: 10 µM unless noted.
Test [4] deals with HOP-62 NSCLC. The following applies: 10 µM unless noted.
The test system of test [5] is NCI-H460 lung. The following applies: 10 µM unless noted.
Test [6] relates to NCI-H522 lung. The following applies: 10 µM unless noted.
In test [7] the test system is A549/ATCC NSCLC. The following applies: 10 µM unless noted.
Test [8] relates to 786-0 renal. The note with it: 10 µM unless noted.
Test [9] has as its system COLO 205 colon. The note with it: 10 µM unless noted.
Test [10] relates to DU-145 prostate. The following applies: 10 µM unless noted.
In test [11] the test system is K-562 leukemia. The note with it: 10 µM unless noted.
The subject of test [12] is MALME-3M melanoma. The note with it: 10 µM unless noted.
Test [13] concerns MDA-MB-231 breast. The note with it: 10 µM unless noted.
For test [14], the system named is RXF 393 renal. The following applies: 10 µM unless noted.
The test system of test [15] is SF-268 CNS. The following applies: 10 µM unless noted.
Test [16] concerns SF-295 CNS. The following applies: 10 µM unless noted.
The subject of test [17] is SF-539 CNS. The note with it: 10 µM unless noted.
The subject of test [18] is UACC-257 melanoma. The following applies: 10 µM unless noted.
Test [19] deals with M14 melanoma. The following applies: 10 µM unless noted.
For test [20], the system named is HOP-92 NSCLC. The note with it: 10 µM.

With `COC1CC(CC2CCC(C)C(C(C)C(=O)O)O2)OC2(OC(C)(C3CCC(C)(C4OC(C5OC(O)(CO)C(C)CC5C)CC4C)O3)CC2C)C1C` (centres undefined), the growth in test [1] is 9.19% (active); in test [2], 22% (inactive); in test [3], 9.36% (active); in test [4], 10.1% (inactive); in test [5], 4.73% (active); in test [6] it was -55.7% (active). The growth was 7.35% (active) in test [7]; 6.74% (active) in [8]; -12% (active) in test [9]; 17.5% (inactive) in test [10]; -67.6% (active) in test [11]; -96% (active) in [12]. Also, the growth in test [13] is -21.7% (active); in test [14], 28% (inactive); in [15] it was 10.7% (inactive); in [16], -39.2% (active); in test [17] it was -49.1% (active); in test [18], 7.33% (active). The growth in [19] was -71.9% (active).

In the case of `CCOC(=O)C(NC(=O)C(Cc1ccc(N(CCCl)CCCl)cc1)NC(C)=O)C(C)C` (centres undefined), the growth is 81% (inactive) in test [1]; 90.8% (inactive) in [2]; 95.4% (inactive) in [3]; 83.5% (inactive) in test [4]; 49.9% (inactive) in test [5]; 98.7% (inactive) in test [20]. Also, the growth in [6] is 64.1% (inactive); in [7], 56% (inactive); in [8] it was 88.6% (inactive); in test [9], 66.5% (inactive); in [10], 99.7% (inactive); in [11] it was 85.6% (inactive). The growth in [12] is 91.7% (inactive); in test [13], 96.8% (inactive); in test [14] it was 96.4% (inactive); in test [15] it was 71.5% (inactive); in test [16] it was 86% (inactive); in [17], 77.3% (inactive). Moreover, the growth in test [18] is 87.2% (inactive); in test [19] it was 84.1% (inactive).

Take `COc1ccccc1/C=C(/C)[N+](=O)[O-]`: the growth in [1] is 88.3% (inactive) and 90.8% (inactive); in test [2], 100% (inactive) and 105% (inactive); in test [3], 92.7% (inactive) and 92.2% (inactive); in [4], 109% (inactive) and 83.1% (inactive); in test [5] it was 87.3% (inactive) and 107% (inactive); in test [20] it was 96.5% (inactive). Also, the growth in test [6] is 50% (inactive) and 84.5% (inactive); in [7], 93.3% (inactive) and 76.9% (inactive); in [8] it was 82.2% (inactive) and 101% (inactive); in test [9], 67.4% (inactive) and 106% (inactive); in [10] it was 27.7% (inactive) and 107% (inactive); in [11] it was 39.9% (inactive) and 97.5% (inactive). Also, the growth is 72.8% (inactive) and 89.3% (inactive) in [12]; 70% (inactive) and 105% (inactive) in test [13]; -1.25% (active) and 116% (inactive) in [14]; 80.5% (inactive) and 99.1% (inactive) in [15]; 102% (inactive) and 94.6% (inactive) in test [16]; 88% (inactive) and 96.8% (inactive) in [17]. Besides, the growth in test [18] is 80.9% (inactive) and 75% (inactive); in test [19], 79.2% (inactive) and 95% (inactive).
